Among the data in PubChem BioAssay AID434961 (Broad Institute, 2010) are inhibition values, retold here.

SMILES strings stand for the structures. Out of some 7,700 compounds screened, about 15 (0.2%) were called active. Another 6% or so got no clear call; they are omitted. The full list was thinned out, with actives kept by preference. Unmarked numbers belong to inactive results.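 The calls were made as follows: active = more than half of replicate wells with inhibition above about 18% (limit read from the data, passing the limit was not always enough); inconclusive = exactly half of replicate wells above that limit; inactive = fewer than half of replicates above it.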

In this test the target is Regulator of chromosome condensation (Homo sapiens) + GTP-binding nuclear protein Ran (Homo sapiens) + Importin subunit beta-1 (Homo sapiens) (UniProt P18754+P62826+Q14974). The test can be described thus: RanGTP/importin-beta interaction disruptors – biochemical, CFP-Ran/YFP-importin-beta FRET, RCC1, cell-free, primary screen (AID 434961).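 Also: 0% = DMSO wells and 100% inhibition = RanGDP control wells on each plate.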 The following applies: active compounds read high, concentration not given here.
For `C[C@@H]1CCCCO[C@H](CN(C)C(=O)Nc2ccccc2)[C@@H](C)CN([C@@H](C)CO)C(=O)c2cc(NC(=O)CCCN(C)C)ccc2O1`, the inhibition was -3.05%.

Take `C[C@@H]1CCCCO[C@@H](CN(C)S(C)(=O)=O)[C@H](C)CN([C@H](C)CO)C(=O)c2cc(NS(=O)(=O)c3ccccc3)ccc2O1`: the inhibition was -0.778%.

Take `C[C@@H]1CN([C@H](C)CO)C(=O)c2cc(NC(=O)c3ccncc3)ccc2O[C@@H]1CN(C)C`: the inhibition is 0.131%.

`C[C@@H]1CN([C@@H](C)CO)C(=O)CCCn2nncc2CO[C@@H]1CN(C)C`: the inhibition is 4.43%.

Take `COc1ccc(S(=O)(=O)N(C)C[C@H]2Oc3c(NC(=O)C4CC4)cccc3C(=O)N([C@@H](C)CO)C[C@@H]2C)cc1`: the inhibition was -1.54%.

As to `C[C@@H]1CN([C@@H](C)CO)C(=O)Cc2cc(NC(=O)c3ccncc3)ccc2O[C@H]1CN(C)C(=O)Nc1ccccc1`, the inhibition was 3.73%.

Take `C[C@H]1CN([C@@H](C)CO)C(=O)c2cccc(NS(=O)(=O)c3ccc(Cl)cc3)c2O[C@H]1CN(C)Cc1ccncc1`: the inhibition is -0.815%.

On to `C[C@H]1CCCCO[C@@H](CN(C)Cc2ccncc2)[C@@H](C)CN([C@@H](C)CO)C(=O)c2cc(N(C)C)ccc2O1`, for which the inhibition was 1.7%.

Consider `COc1ccc(S(=O)(=O)N(C)C[C@@H]2Oc3c(NC(=O)c4ccncc4)cccc3C(=O)N([C@@H](C)CO)C[C@H]2C)cc1`, for which the inhibition was -7.21%.

For `C[C@@H]1CCCCO[C@H](CN(C)Cc2ccc3c(c2)OCO3)[C@@H](C)CN([C@H](C)CO)C(=O)c2cc(NC(=O)CCCN(C)C)ccc2O1`, the inhibition was 20.5% (active).

Consider `C[C@H]1CN([C@@H](C)CO)C(=O)c2cccc(NS(=O)(=O)c3ccc(Cl)cc3)c2O[C@@H]1CN(C)C(=O)Nc1ccc(F)cc1`, for which the inhibition is 0.723%.

Consider `C[C@H](CO)N1C[C@H](C)[C@H](CN(C)S(=O)(=O)c2cn(C)cn2)OCCCC[C@H](C)Oc2ccc(NC(=O)CCCN(C)C)cc2C1=O`, for which the inhibition was 1.98%.

For `C[C@@H]1CN([C@@H](C)CO)C(=O)c2cc(NC(=O)Nc3ccc4c(c3)OCO4)ccc2O[C@@H]1CN(C)Cc1ccc(C(=O)O)cc1`, the inhibition was -3.71%.

As for `C[C@@H]1CN([C@H](C)CO)C(=O)CCCn2cc(nn2)CO[C@@H]1CN(C)C(=O)Nc1ccc(N2CCCCC2)cc1`, the inhibition is 10.6%.

On to `C[C@@H]1CCCCO[C@@H](CN(C)C(=O)CCC(F)(F)F)[C@@H](C)CN([C@@H](C)CO)C(=O)c2cc(NS(=O)(=O)c3cccs3)ccc2O1`, for which the inhibition is 5.99%.

As to `CC(C)NC(=O)N(C)C[C@H]1Oc2ccc(N(C)C)cc2CC(=O)N([C@H](C)CO)C[C@@H]1C`, the inhibition is 0.831%.

`CNC[C@H]1Oc2ccc(NC(=O)Cc3ccccc3)cc2C(=O)N([C@H](C)CO)C[C@@H]1C`: the inhibition was -10.8%.

Regarding `COc1ccc(S(=O)(=O)Nc2cccc3c2O[C@H](CN(C)Cc2ccc4c(c2)OCO4)[C@@H](C)CN([C@@H](C)CO)C3=O)cc1`, the inhibition was 1.75%.

In the case of `CNC[C@H]1Oc2c(NC(=O)Nc3c(C)noc3C)cccc2C(=O)N([C@@H](C)CO)C[C@H]1C`, the inhibition was 1.31%.

`CNC[C@H]1Oc2c(cccc2N(C)C)C(=O)N([C@H](C)CO)C[C@H]1C`: the inhibition is -1.15%.

Take `Cc1noc(C)c1NC(=O)N(C)C[C@@H]1Oc2ccc(NC(=O)Nc3cccc4ccccc34)cc2C(=O)N([C@H](C)CO)C[C@H]1C`: the inhibition was -0.0777%.

Turning to `C[C@@H]1CN([C@@H](C)CO)C(=O)c2cc(NS(C)(=O)=O)ccc2O[C@@H](C)CCCCO[C@@H]1CN(C)C(=O)Cc1ccccc1`, the inhibition is -3.41%.

As for `C[C@@H]1CCCCO[C@H](CN(C)C)[C@@H](C)CN([C@H](C)CO)C(=O)c2cc(NC(=O)Nc3ccc(F)cc3)ccc2O1`, the inhibition was 3.67%.

As to `CNC[C@H]1OCCCC[C@@H](C)Oc2ccc(N)cc2C(=O)N([C@H](C)CO)C[C@@H]1C`, the inhibition is 7.03%.

For the molecule `C[C@H]1CCCCO[C@@H](CN(C)C(=O)Cc2ccccc2)[C@@H](C)CN([C@@H](C)CO)C(=O)c2cc(NS(C)(=O)=O)ccc2O1`, the inhibition was 3.79%.

As for `C[C@@H]1CCCCO[C@@H](CN(C)Cc2ccncc2)[C@H](C)CN([C@@H](C)CO)C(=O)c2cc(NS(C)(=O)=O)ccc2O1`, the inhibition was -2.5%.

On to `C[C@H](CO)N1C[C@H](C)[C@H](CN(C)C(=O)CCCN(C)C)OCCCC[C@H](C)Oc2ccc(NC(=O)Nc3cccc4ccccc34)cc2C1=O`, for which the inhibition was 2.28%.

As for `C[C@@H]1CN([C@H](C)CO)C(=O)Cc2cc(NC(=O)C3CC3)ccc2O[C@H]1CN(C)C`, the inhibition was -6.15%.

As to `Cc1noc(C)c1S(=O)(=O)Nc1cccc2c1O[C@H](CN(C)C)[C@H](C)CN([C@H](C)CO)C2=O`, the inhibition is 5.73%.

As for `C[C@@H]1CCCCO[C@H](CN(C)Cc2ccncc2)[C@H](C)CN([C@H](C)CO)C(=O)c2cc(NS(C)(=O)=O)ccc2O1`, the inhibition is 0.0179%.

Turning to `C[C@H]1CN([C@@H](C)CO)C(=O)c2cccc(NC(=O)c3ccc(-c4nccs4)cc3)c2O[C@@H]1CN(C)C(=O)Nc1ccccc1`, the inhibition is 0.856%.

For the molecule `C[C@H](CO)N1C[C@H](C)[C@H](CN(C)S(=O)(=O)c2cn(C)cn2)Oc2ccc(N(C)C)cc2CC1=O`, the inhibition was -2.21%.

As for `C[C@@H]1CCCCO[C@H](CN(C)Cc2ccncc2)[C@H](C)CN([C@H](C)CO)C(=O)c2cc(NC(=O)c3ccncc3)ccc2O1`, the inhibition is -0.929%.

Take `COc1ccc(CN(C)C[C@H]2Oc3ccc(NC(=O)Nc4ccc(C(F)(F)F)cc4)cc3C(=O)N([C@H](C)CO)C[C@H]2C)cc1`: the inhibition is -1.47%.

As to `C[C@@H]1CN([C@@H](C)CO)C(=O)Cc2cc(NC(=O)c3ccncc3)ccc2O[C@@H]1CN(C)C(=O)Nc1cccc2ccccc12`, the inhibition was 2.94%.

Regarding `CNC[C@@H]1Oc2c(N)cccc2C(=O)N([C@H](C)CO)C[C@@H]1C`, the inhibition is -1.12%.

With `CC(C)NC(=O)Nc1ccc2c(c1)C(=O)N([C@@H](C)CO)C[C@@H](C)[C@@H](CN(C)C)OCCCC[C@H](C)O2`, the inhibition is -4.5%.

For `COc1ccc(S(=O)(=O)N(C)C[C@@H]2Oc3ccc(NS(=O)(=O)c4ccc(Cl)cc4)cc3C(=O)N([C@H](C)CO)C[C@@H]2C)cc1`, the inhibition was 1.93%.

`C[C@@H]1CN([C@@H](C)CO)C(=O)Cc2cc(NS(=O)(=O)c3cn(C)cn3)ccc2O[C@@H]1CN(C)C(=O)Nc1ccc(F)cc1`: the inhibition is -4.41%.

`COc1ccc(S(=O)(=O)N(C)C[C@H]2Oc3ccc(NC(=O)Nc4ccc(C(F)(F)F)cc4)cc3CC(=O)N([C@@H](C)CO)C[C@@H]2C)cc1`: the inhibition was 3.32%.

Take `C[C@@H]1CN([C@@H](C)CO)C(=O)c2cccc(NC(=O)c3cnccn3)c2O[C@H]1CN(C)C(=O)NC1CCCCC1`: the inhibition is 0.00388%.

Turning to `C[C@@H]1CN([C@@H](C)CO)C(=O)c2cc(NC(=O)C3CC3)ccc2O[C@@H]1CN(C)C(=O)Nc1ccccc1`, the inhibition was -1.01%.

`C[C@@H]1CCCCO[C@@H](CN(C)Cc2ccncc2)[C@H](C)CN([C@@H](C)CO)C(=O)c2cc(NC(=O)c3ccncc3)ccc2O1`: the inhibition was 5.19%.

`C[C@@H]1CN([C@H](C)CO)C(=O)c2cccc(NS(=O)(=O)c3ccc(Cl)cc3)c2O[C@@H]1CN(C)C`: the inhibition was -2.17%.

As for `C[C@H](CO)N1C[C@H](C)[C@H](CN(C)Cc2ccc(Cl)c(Cl)c2)Oc2c(NS(=O)(=O)c3cn(C)cn3)cccc2C1=O`, the inhibition was -0.00607%.

Regarding `Cc1noc(C)c1S(=O)(=O)Nc1cccc2c1O[C@H](CN(C)C(=O)NC1CCCCC1)[C@H](C)CN([C@@H](C)CO)C2=O`, the inhibition was -6.51%.

Regarding `C[C@H]1CN([C@@H](C)CO)C(=O)c2cc(NC(=O)CCC(F)(F)F)ccc2O[C@H]1CN(C)C(=O)Nc1ccccc1`, the inhibition was 1.36%.

In the case of `C[C@@H]1CN([C@H](C)CO)C(=O)Cc2cc(NC(=O)Nc3ccccc3)ccc2O[C@H]1CN(C)CC1CC1`, the inhibition was -1.7%.

For orientation: inhibition means the relative decrease from the control value, in per cent.
